Experiment: S6 kinase pathway phospho-S6 level changes – cell-based, A549, cytoblot, luminescence, serum-stimulated, primary screen (AID 1158);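 also: serum-stimulated A549 lung adenocarcinoma cells; signal is phosphorylated S6 detected by cytoblot immunostaining with HRP secondary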
Conditions: 5 h, higher = more signal
With OCCCC1=CC(c2ccc(CN3CCCC3)cc2)N(Cc2sc3ccccc3c2Cl)CC1 (centres undefined) the z-score was -0.319.
In the case of CC(C)C(CO)N1C(=O)[C@@H]2C3C(=O)OCCC/C=C\[C@H]3OC23C=CCN(C(C)(C)C)C(=O)[C@@H]13 (some centres undefined), the z-score is reported as -0.668.
Compound O=c1n(-c2ccccc2)c(=O)n2n1CC(COc1ccccc1)=C([C@H](O)CCc1ccccc1)[C@@H]2CO has a z-score of 1.02.
For CC(C)C(=C=CC[C@H](O)c1cccc(OCCO)c1)C[C@H](O)c1cc(Cl)cc(Cl)c1O, the z-score was 1.53.
For CC(C)(C)OC(=O)CC[C@]1(C(=O)NCC(O)CO)N=C(c2ccc(OCCCO)cc2)O[C@H]1c1ccccc1 (some centres undefined), the z-score was 2.01.
COC(=O)[C@@]1(Cc2ccccc2)[C@H]2c3cc(C(=O)N(C)C)n(CCc4ccc(O)c(OC)c4)c3C[C@H]2CN1C(=O)c1ccccc1 gave a z-score of -0.565.
Compound C=CCNC(=O)[C@@H]1[C@H]2C(=O)O[C@H](c3ccccc3)[C@H](c3ccccc3)N2[C@H](c2ccc(O)cc2)[C@@]12C(=O)N(C(=O)OCCOC)c1ccc(C#CC3(O)CCCCCC3)cc12 has a z-score of 0.305.
In the case of CCCC[C@@H]1C[C@H]1[C@@H](NC(=O)c1cccs1)c1ccc(C(F)(F)F)cc1, the z-score is reported as -0.79.
COCCOC(=O)N1C(=O)[C@@]2(c3cc(C#Cc4ccc(OC)cc4)ccc31)[C@H](c1ccccc1OCCO)N1[C@H](c3ccccc3)[C@H](c3ccccc3)OC(=O)[C@H]1[C@@H]2C(=O)N1CCCCCCC1 showed a z-score of 1.99.
Compound Cc1ccccc1C(O)C1C=CC2C(=O)N(C)C(=O)C2N1N(c1ccccc1)c1ccccc1 (centres undefined) has a z-score of -0.877.
For Cc1ccc(S[C@]2(C(=O)NCC(F)(F)F)CC(=O)N(Cc3ccccc3C(F)(F)F)[C@@H]2c2ccc(CO)cc2I)cc1, the z-score was -0.142.
Compound CC(C)N1C(=O)C[C@@](C(=O)NCCCN(C)C)(c2ccc([N+](=O)[O-])cc2)[C@H]1c1ccc(CO)cc1 has a z-score of 0.23.
For CCOc1cc(C(O)C2C=CC3C(=O)N(c4ccccc4)C(=O)C3N2Nc2ccc(C#N)cc2)ccc1O (centres undefined), the z-score was -1.03.
Work on CN(C)C(=O)[C@@]1(Cc2ccccc2CN=[N+]=[N-])N=C(c2ccc(OCCCO)cc2)O[C@H]1c1ccccc1CN=[N+]=[N-] yielded a z-score of 0.0709.
C=CC[C@]1(C(=O)O)COC(c2ccc(OCCCO)cc2)=N1 gave a z-score of -0.331.
For C=CCC(OC(C)=O)[C@@H]1[C@@H](N(Cc2cccc3ccccc23)C(=O)Cc2ccc(OC)cc2)c2cc(OCCCO)ccc2N1C(=O)c1ccc2ccccc2n1 (some centres undefined), the z-score was 0.135.
CCOC(=O)C[C@H]1[C@H](OC(=O)Cc2ccc3c(c2)OCO3)[C@@H](NC(=O)CC(C)C)c2cc(OCCCO)ccc2N1C(=O)Cc1ccc(OC)cc1 gave a z-score of 1.72.
[N-]=[N+]=NCc1ccccc1C[C@@]1(C(=O)NCc2ccccc2)N=C(c2ccc(OCCCO)cc2)O[C@@H]1c1ccccc1N=[N+]=[N-] showed a z-score of 0.108.
O=C1C2C=CC(C(O)c3ccc(F)cc3)N(n3cnnc3)C2C(=O)N1Cc1ccccc1 (centres undefined) gave a z-score of 1.2.
With NC(=O)NCC#Cc1ccc2c(c1)[C@]1(C(=O)N2)[C@H](C(=O)NC[C@H](O)c2ccccc2)[C@H]2C(=O)O[C@H](c3ccccc3)[C@H](c3ccccc3)N2[C@@H]1c1ccc(OCCO)cc1 the z-score was 0.0785.
Compound O=C1O[C@H](c2ccccc2)[C@H](c2ccccc2)N2[C@H]1[C@@H](C(=O)N1CCN(c3ncccn3)CC1)[C@]1(C(=O)Nc3ccc(C#CC4(O)CCCCCC4)cc31)[C@H]2c1ccc(OCCO)cc1 has a z-score of -0.274.
In the case of CCOc1cc(C(O)C2C=CC3C(=O)N(C)C(=O)C3N2Nc2ccccc2)ccc1O (centres undefined), the z-score is reported as -1.01.
With CN(C)CCCNC(=O)[C@@H]1c2ccccc2C(=O)N(Cc2ccccc2Cl)[C@H]1c1ccc(CO)cc1 the z-score was 0.517.
For [N-]=[N+]=NCc1ccccc1[C@H]1OC(c2ccc(OCCCO)cc2)=N[C@@]1(CCS(=O)(=O)c1ccccc1)C(=O)N1CCCCC1, the z-score was 0.515.
Work on O=C1NC(=O)C2C1C=CC(C(O)c1ccco1)N2Nc1ccccn1 (centres undefined) yielded a z-score of -1.19.
CCCCC(O)C1C=CC2C(=O)N(c3ccccc3)C(=O)C2N1Nc1ccc(C(C)C)cc1 (centres undefined) showed a z-score of -0.843.
C=CC[C@@]1(C(=O)N2CCOCC2)N=C(c2ccc(OCCCO)cc2)O[C@@H]1c1ccccc1CN=[N+]=[N-] gave a z-score of 0.36.
Compound COC(=O)[C@H](Cc1ccccc1)N1CC(/C=C/C2CC2)=C[C@H]1[C@H](O)Cc1ccccc1 has a z-score of 0.184.
C=CC[C@]1(C(=O)NCCN2CCOCC2)N=C(c2ccc(OCCCO)cc2)O[C@H]1c1ccccc1CN=[N+]=[N-] showed a z-score of 0.202.

Reference: PubChem BioAssay
